Shown are actives, neighbours in structure and some others; about 3.9% of the full set was active somewhere.
Wnt act = Wnt/beta-catenin pathway activators, primary screen, cell-based, plate reader, single point. Wnt/beta-catenin reporter cell assay, activator. activation, % at 9.35 µM. 1.2% of 300,000 active. AID 743398, 2014; in the data active = activation above about 30%, passing the limit was not always enough; inconclusive = no clear call, values can overlap the other calls;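 also: 0% = neutral control wells and 100% = positive control wells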
MITF act = activators of MITF-driven TRPM1 promoter reporter, primary screen, cell-based, SK-MEL-5, luciferase, single point; SK-MEL-5 TRPM1-promoter luciferase, 24 h; % of positive control, neutral wells = 0; activation, % at 12.5 µM; 0.75% of 300,000 active; AID 588334, 2011;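 active = mean activation of at least 80% with every replicate also reaching 80%; inconclusive = mean reaches 80% but some replicate falls short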;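 also: 0% = neutral control wells and 100% = parthenolide positive control wells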
esBAF inh = Bmi1 luciferase reporter increase in mESCs, primary screen, esBAF inhibitor project, mouse ES cells, Bmi1 luciferase knock-in, single point; AID 602393, 2012; 24 h; 100% = twice the neutral-well signal; reporter increase, % at 12.5 µM; 2% of 350,000 active; in the data active = activation above about 40%; inconclusive = no clear call, values can overlap the other calls;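 also: 0% = median of the plate's neutral control wells and 100% = double that signal; a rise in the Bmi1 reporter signal indicates esBAF inhibition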
HSF-1 act = HSF-1 activators, primary screen, NIH3T3-HGL cells, MG132 stress, luminescence, single point; NIH3T3-HGL HSF-1 luciferase reporter, 8 h; 100% = twice DMSO control signal; activation, % at 9 µM; 1.7% of 300,000 active; AID 504408, 2011;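 active = mean replicate activation of at least 50% with a set share of replicates each reaching 50%; inconclusive = only one of those two conditions met; inactive = mean below 50% and too few replicates reaching it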;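 also: 0% = median of the neutral control wells and 100% = twice that signal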
HSF1 inhib = HSF1 inhibitors in luciferase reporter cells, primary screen, cell-based, NIH3T3, luminescence. NIH3T3-HGL HSE-luciferase, MG132-induced, luminescence 8 h; active compounds read low. activity change, negative = inhibition, % at 7.5 µM (by protocol). 0.77% of 300,000 active. AID 2098, 2009;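 active = more than half of replicate wells show activity change below -50%, luminescence cut by over half; inconclusive = some wells, but at most half, below -50%; inactive = no replicate well below -50%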;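 also: luciferase reports HSF-1 transcriptional activity via heat shock element; 0% = median of DMSO wells and -100% = zero luminescence signal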
* marks the source's active call; other numbers are inactive results; ? = inconclusive; . = no result shown.

SMILES	Wnt act	MITF act	esBAF inh	HSF-1 act	HSF1 inhib
CSCC[C@H](NC(=O)[C@@H]1Cc2ccccc2CN1)C(=O)NC[C@H]1CC[C@H](C(=O)O)CC1	0	92*	-1	1	-5
CCC(=O)Nc1cccc2cccnc12	18	13	3	12	3
Cc1ccsc1C(=O)OCC(=O)N(C)C1CCCCC1	48*	16	-5	.	.
CN(C)c1ccc(-c2nnc(-c3cccs3)o2)cc1	?	15	.	49	29
COCCCNC(=O)CCCn1c(=O)[nH]c2ccccc2c1=O	-4	-2	.	-14	3
COc1ccc2oc(C(=O)Nc3nc(C)cs3)c(C)c2c1	51*	79	22	.	.
CCOC(=O)c1c(C)[nH]c(C(=O)CSc2ccccc2)c1C	.	35	-20	59*	27
O=C(C[n+]1cccc(Br)c1)c1ccc(-c2ccccc2)cc1	2	15	44*	-1	1
O=S(=O)(Nc1nc2c(s1)CCCC2)c1ccc2ccccc2c1	.	5	-1	7	6
COc1ccc(-c2cc(C(F)(F)F)nc(SCCC(=O)N3CCN(C)CC3)n2)cc1	-4	-9	.	.	.
CO[C@@H]1CN(C)C(=O)c2ccc(NS(C)(=O)=O)cc2OC[C@H](C)N(Cc2ccccn2)C[C@@H]1C	.	.	1	.	.
Cc1ccc(-c2cnc3c(c2)C(=O)N([C@H](C)CO)C[C@H](C)[C@@H](CN(C)CC2CCOCC2)O3)cc1	.	.	-1	.	.
CN(C(=O)COc1ccc(Cl)cc1Br)C1CCCCC1	9	6	48*	14	18
N/C(=N\OC(=O)c1cccs1)c1cccnc1	11	48	?	6	14
Cc1ccc2oc(/N=C(\N)NC(=O)C3CC3)nc2c1	10	-5	-28	21	2
CN(c1ccccc1)c1ccc(/C=C(\CCC(=O)O)c2nc3ccccc3s2)cc1[N+](=O)[O-]	.	-1	.	57*	16
Cc1ccnc(N=Cc2nc(-c3ccccc3Br)oc2O)c1	?	72	.	27	19
COC(=O)C[C@@H]1C[C@H]2c3cc(NS(=O)(=O)c4ccc(F)cc4)ccc3O[C@H]2[C@@H](CO)O1	.	.	0	.	.
O=C(Nc1nccs1)c1ccc(-c2cccc([N+](=O)[O-])c2)o1	60*	59	67*	46	17
O=C(C[C@@H]1CC[C@@H]2[C@H](COC[C@@H](O)CN2S(=O)(=O)c2ccccc2)O1)Nc1ccccc1	.	.	-4	.	.
C[C@@H]1CN([C@H](C)CO)C(=O)c2cc(NS(C)(=O)=O)ccc2O[C@@H]1CN(C)CC1CCCCC1	.	.	-6	.	.
O=C(Nc1cccc2ccccc12)c1ccc([N+](=O)[O-])s1	-3	-35	.	71*	41
CCC1CSC(Nc2ccc(C(=O)/C=C/c3cccc(C)c3)cc2)=N1 (stereo unspecified)	2	17	.	75*	53
CCc1ccc(NC(=O)C(=O)c2ccccc2NC(C)=O)cc1	42*	.	27	.	.
O=C(COC(=O)C1C2CC3OC(=O)C1C3C2)Nc1cccc(Cl)c1 (stereo unspecified)	-8	2	-1	-72	-64*
SMILES	Wnt act	MITF act	esBAF inh	HSF-1 act	HSF1 inhib
CC(C)(CNC(=O)/C=C/c1ccc(F)cc1)CNC(=O)/C=C/c1ccc(F)cc1	.	14	.	76*	61
Cc1nc(SCC(=O)Nc2nc3ccccc3s2)c(C#N)c(C)c1C	-30	-95	.	-94	-92*
Cc1ccc(SCc2[nH]nc3c2C(c2ccc(C)o2)C(C#N)=C(N)O3)cc1 (stereo unspecified)	-1	9	-9	-74	-66*
CC1CCc2nc(/C(C#N)=C/c3ccncc3)sc2C1 (stereo unspecified)	.	48	.	97*	64
COCC(=O)N(C)C[C@@H]1Oc2ncc(-c3ccc(C)cc3)cc2C(=O)N([C@@H](C)CO)C[C@@H]1C	.	.	-2	.	.
CO[C@H]1CN(C)C(=O)c2ccc(NC(=O)Nc3ccccc3F)cc2OC[C@H](C)N(CC2CC2)C[C@H]1C	.	.	8	.	.
COc1cccc(C2=CC(=O)C[C@H](c3ccc4c(c3)OCO4)C2)c1OC	.	57	43*	.	.
C/C(=N\NC(=O)c1ccncc1)c1cccs1	-1	13	.	-1	2
CSc1ncc(C(=O)Nc2ccc(C(C)=O)cc2)c(-c2ccccc2)n1	16	42	61*	14	-7
C[C@@H]1CN([C@@H](C)CO)C(=O)c2cc(-c3ccc(C#N)cc3)cnc2O[C@@H]1CN(C)C(=O)Nc1ccc(C(F)(F)F)cc1	.	.	-9	.	.
COc1ccc(-n2nnnc2S(=O)(=O)Cc2ccc(C(=O)O)cc2)cc1	.	-7	5	94*	90
CCCC#Cc1cnc2c(c1)C(=O)N([C@@H](C)CO)C[C@@H](C)[C@H](CN(C)C)O2	.	.	-10	.	.
COc1ccc(CN(C)C[C@H]2OCCCC[C@H](C)Oc3ccc(NC(=O)Nc4ccc(F)cc4)cc3C(=O)N([C@H](C)CO)C[C@H]2C)cc1	.	.	-3	.	.
O=C(C[C@@H]1C[C@@H]2c3cc(NC(=O)NC4CCCC4)ccc3O[C@@H]2[C@@H](CO)O1)NCc1ccccc1F	.	.	3	.	.
CCOC(=S)SCC(=O)Nc1nccs1	0	-5	.	115*	84
CCCC(=O)Nc1nc(-c2ccccc2)ns1	?	?	.	47	33
O=C(N/N=C/c1ccc(Br)cc1)c1ccc(F)cc1	2	8	.	6	14
Cc1noc(C)c1S(=O)(=O)Nc1ccc2c(c1)C(=O)N([C@H](C)CO)C[C@@H](C)[C@@H](CN(C)C(=O)Nc1ccc3c(c1)OCO3)OCCCC[C@@H](C)O2	.	.	6	.	.
CCOc1ccc(-c2cc(C(=O)N/N=C(\C)c3cccnc3)c3ccccc3n2)cc1	20	88*	20	1	9
CC(Sc1ccccc1F)C(=O)Nc1ccc2c(c1)OCCO2 (stereo unspecified)	45*	89*	100*	.	.
CCCC(c1nnnn1C(C)(C)CC)N(Cc1ccco1)Cc1cc2ccc(OC)cc2[nH]c1=O (stereo unspecified)	.	-11	.	57*	23
O=C(NCc1ccccc1F)c1ccc2c(c1)OCO2	-1	25	14	-1	6
CCC(C)N1CC(O)=C(c2nc3ccccc3[nH]2)C1=N (stereo unspecified)	14	65	?	20	18
CC(=O)N1CCN(Cc2cc(=O)oc3cc(C)c(C)cc23)CC1	0	.	-1	.	.
Clc1cccc(Cl)c1C1=NOC(c2nnc(-c3ccccc3)o2)C1 (stereo unspecified)	15	70	50*	20	19
CCOc1ccc(CNCCCSc2ncccn2)cc1	1	-7	4	2	-2
O=C(NCCc1cccc(Cl)c1)c1cccs1	-1	?	63*	42	39

Source: PubChem (Broad Institute)
